According to PubChem BioAssay (NCI):
The panel holds about 79,000 compounds, 15% with a hit somewhere; the sample as a whole holds those more often. Values without a mark were called inactive. Activity calls are given as the source filed them. Rule as the data show it: active = growth inhibition above about 70%; inactive = the rest.

What was measured:
[1] = NCI Yeast Anticancer Drug Screen. Data for the rad50 strain (AID 155);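 also: 0% = growth of vehicle-only cultures of the same strain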; details: S. cerevisiae rad50 strain growth inhibition, stronger effect = higher value
Outline: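 Inhibition values express reduced yeast growth in compound-treated cultures relative to vehicle-treated controls.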

[2] = NCI Yeast Anticancer Drug Screen. Data for the mec2-1 strain (AID 157); details: S. cerevisiae mec2-1 strain, stronger effect = higher value
Outline: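 mec2-1 yeast strain, carrying an alteration in DNA damage repair or cell cycle control, was exposed to compounds; growth inhibition was measured relative to vehicle-treated controls.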

[3] = NCI Yeast Anticancer Drug Screen. Data for the sgs1 mgt1 strain (AID 161);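 also: 0% = growth of cultures given vehicle only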; details: S. cerevisiae sgs1 mgt1 strain, stronger effect = higher value
Outline: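 Percent growth inhibition was derived by comparing compound-exposed mutant yeast with vehicle-exposed cultures. The strain carries alterations in DNA damage repair.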

[4] = NCI Yeast Anticancer Drug Screen. Data for the cln2 rad14 strain (AID 165);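 also: 0% = growth equal to vehicle treated cultures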; details: S. cerevisiae cln2 rad14 strain, stronger effect = higher value
Outline: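 Yeast carrying cln2 and rad14 alterations (cell cycle control and DNA damage repair) were exposed to compounds. Growth inhibition was measured against vehicle-treated controls.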

[5] = NCI Yeast Anticancer Drug Screen. Data for the bub3 strain (AID 167); details: S. cerevisiae bub3 mutant strain, stronger effect = higher value
Outline: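 Steps: expose the mutant yeast strain to compound; grow alongside vehicle-treated cultures; measure growth; express inhibition against the vehicle cultures.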

[6] = NCI Yeast Anticancer Drug Screen. Data for the mlh1 rad18 strain (AID 175); details: S. cerevisiae mlh1 rad18 strain growth inhibition, stronger effect = higher value
Outline: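 Growth inhibition of the yeast strain was measured after compound exposure and expressed relative to vehicle-treated controls. The strain carries defined defects in DNA damage repair.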

[7] = at 5.0 µM (retest, dose inferred, filed as 0.5)
[8] = at 50.0 µM (retest, dose inferred, filed as 5.0)

| SMILES | growth inhibition [1, 7] | growth inhibition [1, 8] | growth inhibition ([1]; at 50.0 µM) | growth inhibition [2, 7] | growth inhibition [2, 8] | growth inhibition ([2]; at 50.0 µM) | growth inhibition [3, 7] | growth inhibition [3, 8] | growth inhibition ([3]; at 50.0 µM) | growth inhibition [4, 7] | growth inhibition [4, 8] | growth inhibition ([4]; at 50.0 µM) | growth inhibition [5, 7] | growth inhibition [5, 8] | growth inhibition ([5]; at 50.0 µM) | growth inhibition [6, 7] | growth inhibition [6, 8] | growth inhibition ([6]; at 50.0 µM) |
| --- | --- | --- | --- | --- | --- | --- | --- | --- | --- | --- | --- | --- | --- | --- | --- | --- | --- | --- |
| Oc1cc2ccccc2c2c1ccc1ccccc12 | -142% | 90% (active) | 84.5% (active) | -35% | 97% (active) | 77.8% (active) | -52% | 95% (active) | 86.7% (active) | -55% | 95% (active) | 67.8% | -55% | 94% (active) | 84% (active) | -94% | 92% (active) | 77.3% (active) |
| CCCC(=O)c1cc(O)c(O)c(CN(C)Cc2cc(Cl)cc(C)c2O)c1O | -8% | 91% (active) | 55% | 3% | 97% (active) | 52.5% | -11% | 94% (active) | 50.5% | -16% | 90% (active) | 60.6% | -7% | 97% (active) | 49% | 19% | 96% (active) | 54.5% |
| O=C(NC1=Nc2c(ncn2COCCO)S(=O)(=O)[N-]1)c1ccccc1.[Ag+] | 100% (active) | 99% (active) | 98.3% (active) | 100% (active) | 100% (active) | 98.2% (active) | 99% (active) | 99% (active) | 98.5% (active) | 99% (active) | 99% (active) | 86% (active) | 100% (active) | 99% (active) | 98.3% (active) | 99% (active) | 99% (active) | 97.3% (active) |
| O=c1c(-c2ccccc2)coc2cc(O)ccc12 | -14% | 8% | 60.6% | 5% | 23% | 36.9% | -6% | 16% | 63.3% | -12% | -12% | 18.1% | -25% | 34% | 75.8% (active) | -3% | 12% | 4.9% |
| Cc1ccc(Cc2n[nH]c(=O)[nH]2)cc1 | 32% | 35% | -28.9% | 18% | 14% | -45.1% | 30% | 33% | -35.7% | 17% | 30% | -2.5% | 26% | 22% | -26.3% | 45% | 52% | -31.6% |
| Oc1cccc2ccc(/C=C/c3ccccn3)nc12 | 1% | 98% (active) | 97.4% (active) | 2% | 97% (active) | 97.2% (active) | -6% | 98% (active) | 98.2% (active) | -3% | 96% (active) | 95% (active) | -2% | 98% (active) | 97.1% (active) | 2% | 98% (active) | 98.5% (active) |
| CCc1nc2c(O)ccc(O)c2nc1C | -137% | 33% | 72.3% (active) | -43% | -11% | 62.9% | -50% | 37% | 65% | -55% | -10% | 59.4% | -63% | 17% | 84.2% (active) | -107% | 2% | 90.3% (active) |
| COC(OC)C1C2C3C=CC(C4C(=O)OC(=O)C34)C12 (stereo not given) | -5% | 0% | 76.5% (active) | -16% | -4% | 98.4% (active) | -15% | -13% | 29.4% | -2% | -5% | 98.3% (active) | 0% | 14% | 97.2% (active) | 6% | 2% | 98.6% (active) |
| Cc1c2cc[n+](C)cc2c(COC2OC(CO)C(O)C2O)c2c3ccccc3n(C)c12 (stereo not given) | 23% | 44% | 65% | 10% | 10% | 23.6% | -12% | 23% | 17.9% | 19% | 24% | 18.1% | 12% | 14% | 28.1% | 13% | 14% | 23.2% |
| O=C1CSC(=Nc2ccc(F)cc2F)N1Cc1cccs1 | 44% | 92% (active) | 80.2% (active) | 36% | 98% (active) | 78.2% (active) | 39% | 98% (active) | 90.5% (active) | 25% | 63% | 50.1% | 41% | 61% | 86.2% (active) | 47% | 98% (active) | 84.6% (active) |
| CC1=C(Br)S(=O)(=O)N(c2ccccc2)C(CBr)=C1Br | 57% | 95% (active) | 19.8% | 41% | 97% (active) | 18.1% | 81% (active) | 99% (active) | 16.9% | 26% | 95% (active) | 5.05% | 53% | 96% (active) | 27.7% | 70% (active) | 93% (active) | 50.1% |
| Cc1c2ncccc2cc2oc3ccccc3c(=O)c12 | 67% | 9% | 62.7% | 24% | 78% (active) | 14.8% | 37% | 6% | 24.4% | 16% | 37% | 13.8% | 15% | 75% (active) | 19.9% | 23% | 10% | 68.7% |
| O=CNc1ccc(Oc2ccc(NC=O)cc2)cc1 | -1% | -18% | 3.6% | -18% | -19% | 6.75% | 1% | 1% | 1.45% | -1% | 7% | 61.3% | -2% | -15% | -6.45% | 17% | -5% | 30.6% |
| CC(C)NC(=O)OCCS(=O)c1c(Cl)c(Cl)nn1C (stereo not given) | -15% | 62% | 98.8% (active) | 11% | 37% | 99.2% (active) | -5% | 53% | 42.4% | 1% | 20% | 97.7% (active) | -4% | 75% (active) | 97% (active) | -7% | 56% | 99% (active) |
| Cc1ccc(C2(O)c3ccccc3-c3ccccc32)cc1 | 4% | 98% (active) | 99.2% (active) | 8% | 100% (active) | 99.2% (active) | 15% | 99% (active) | 99.2% (active) | -9% | 99% (active) | 98.2% (active) | -8% | 99% (active) | 99.3% (active) | -4% | 98% (active) | 99% (active) |
| O=C(O)CCC(=O)c1ccc2c(c1)CCCC2 | -5% | -1% | 71.7% (active) | -9% | 19% | 42.1% | -5% | 0% | 77.2% (active) | 1% | 25% | -24.1% | -16% | -48% | 20.7% | 0% | -6% | 77.6% (active) |
| O=C(/C(=C\c1ccccc1)c1ccccc1)c1ccc(Br)cc1 | 7% | -9% | 10.2% | 3% | 4% | -16.2% | 4% | 5% | 24.6% | 0% | -8% | 47.1% | 1% | 9% | 11.8% | -8% | 2% | 17.4% |
| CCOc1ccc2c(c1)[n+]([O-])c(S(=O)(=O)c1ccc(C)cc1)c(N)[n+]2[O-] | -5% | 63% | 91.2% (active) | 18% | 77% (active) | 48.3% | 30% | 88% (active) | 90.8% (active) | 13% | 55% | 90.3% (active) | 37% | 97% (active) | 93.3% (active) | 20% | 85% (active) | 94.2% (active) |
| CNC(=S)N/N=C(\C=N\NC(=S)NC)c1ccccc1 | 7% | 32% | 74.7% (active) | -14% | 35% | 37% | 3% | 37% | 82.4% (active) | 9% | 30% | 37.8% | -1% | 25% | 59.5% | 0% | 44% | 66.8% |
| CS(=O)(=O)OCC(COS(C)(=O)=O)C(c1ccccc1)c1ccccc1Br (stereo not given) | 12% | 34% | 28.4% | 7% | 29% | 36% | 14% | 47% | 37.1% | 16% | 44% | 13.1% | -1% | 16% | 5.4% | 7% | 51% | 56.2% |
